# Laboratory results taken from PubChem BioAssay (NCATS).
# Results filed as inconclusive are left out. Activity calls are given as the source filed them. Unless noted, the call rests on the fitted dose curve; in most records, active means well fitted curve in the direction sought with a large enough effect; inconclusive means small, poorly fitted or top-dose-only effect, or another doubt; inactive means no such curve, though single readings can be large; an effect the other way counts as inactive or inconclusive. Where a SMILES comes first, the peptide text is derived from it. Bridges are numbered along the chain shown (N, C = ends). [ ]: non-standard residue; d: D form. The star is where a group is joined. Dab(CH2SO3H) = N[C@@H](CCNCS(=O)(=O)O)C(=O)O; X3 = CC[C@@H](C)CCCCC(=O)*; Dab = NCC[C@H](N)C(=O)O
# Tests used:
# [1] = qHTS Assay for Identifying Gametocytocidal Compounds (AID 743244); further: potency means the concentration at half of the fitted maximal effect;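 on max response: on the % scale 0 is the no-effect control and ±100 the full control effect; actives lower the fluorescent signal which means gametocytes are killed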; settings: P. falciparum 3D7 stage III-V gametocytes, alamarBlue, 72 h; max response: stronger effect = lower value
# Method in brief: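 3D7 gametocytes, stages III–V, 20,000/well; cpd 72 h, 37 °C/5% CO2; + alamarBlue 24 h; fluor. Ex 525/Em 598.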
# [2] = qHTS assay to identify small molecule inhibitors of chordoma cells - UCH-2 (AID 1259356); further: on the % scale 0 is the no-effect control and ±100 the full control effect
# [3] = qHTS profiling of the MIPE4 collection as inhibitors of Plasmodium falciparum (3D7) proliferation (AID 743344; call rule not given here;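 further: scaled between DMSO vehicle wells and 0.29 µM artemisinin as full inhibition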); settings: P. falciparum 3D7 in erythrocytes, SYBR Green DNA fluorescence, 72 h; at 28.5 µM (top of the series) unless noted
# Method in brief: (§1)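 Erythrocytes infected with P. falciparum (0.3% parasitemia, 2.5% hematocrit) incubated with compounds 72 h at 37 C, 5% CO2. Lysis with saponin/Triton buffer containing SYBR Green I, overnight at room temperature in the dark; DNA fluorescence (485/535 nm) normalised to 0.29 uM artemisinin and DMSO.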
# [4] = qHTS profiling of the MIPE4 collection as inhibitors of Plasmodium falciparum (DD2) proliferation (AID 743345; call rule not given here); settings: P. falciparum Dd2 in erythrocytes, SYBR Green DNA, 72 h; at 28.5 µM (top of the series) unless noted
# Method in brief: as §1
# [5] = qHTS profiling of the MIPE4 collection as inhibitors of Plasmodium falciparum (DD2) proliferation (Rep 2) (AID 743346; call rule not given here); settings: P. falciparum Dd2 in erythrocytes, SYBR Green DNA, 72 h; at 28.5 µM (top of the series) unless noted
# Method in brief: as §1
# [6] = qHTS profiling of the MIPE4 collection as inhibitors of Plasmodium falciparum (HB3) proliferation (AID 743347; call rule not given here;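 further: plate controls were DMSO vehicle wells for no effect and artemisinin wells for full effect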); settings: P. falciparum HB3 in erythrocytes, SYBR Green DNA, 72 h; at 28.5 µM (top of the series) unless noted
# Method in brief: as §1
# [7] = Identifying Small Molecule Inhibitors of Pancreatic Cancer Stem Cells (A2780, Spheroid) (AID 1259357); settings: Potency: A2780 spheroid viability;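 further: compound exposure lasted 48 h before the ATP luminescence read; 100% = DMSO treated cells and 0% = wells without cells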
# Method in brief: (§2)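 Pre-formed 14-day tumor spheroids or adherent cells dosed and incubated 48 h, 37C, 5% CO2. Viability assessed by CellTiter-Glo.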
# [8] = Identifying Small Molecule Inhibitors of Pancreatic Cancer Stem Cells (SN12C, Spheroid) (AID 1259360); settings: Potency: SN12C spheroid viability; further: potency means the concentration at half of the fitted maximal effect
# Method in brief: as §2
# [9] = Identifying Small Molecule Inhibitors of Pancreatic Cancer Stem Cells (A278, Adherent) (AID 1259361); further: nearly all actives have a fitted effect of over 35% in size
# Method in brief: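 Cytotoxicity read by CellTiter-Glo luminescence after 48 h compound exposure at 37C; percent activity scaled between DMSO-treated cells and cell-free wells. Spheroid formats used cells pre-formed 14 days in stem cell media on hydrogel.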
# [10] = qHTS profiling for inhibitors of Plasmodium falciparum (HB3) proliferation (AID 743324); settings: Plasmodium falciparum HB3 blood-stage proliferation; at 28.7 µM (top of the series) unless noted;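 further: 100% = DMSO vehicle wells and 0% = artemisinin-treated control wells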
# Method in brief: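 P. falciparum HB3 grown in erythrocytes (0.3% parasitemia, 2.5% hematocrit final) with compound for 72 h at 37 C, 5% CO2. Parasite DNA detected by SYBR Green after saponin/triton lysis overnight; normalized to 0.29 uM artemisinin and DMSO.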
# [11] = Identifying Small Molecule Inhibitors of Pancreatic Cancer Stem Cells (Panc1, Adherent) (AID 1259362); settings: Potency: viability; further: potency means the concentration at half of the fitted maximal effect
# Method in brief: as §2
# [12] = P-glycoprotein substrates identified in KB-3-1 adenocarcinoma cell line, qHTS therapeutic library screen (AID 1346986); further: nearly all actives have a fitted effect of over 60% in size
# Method in brief: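 Counter-screen: cherry-picked hits retested in the KB pair and in HEK-293 pcDNA/MDR-19 cells ± tariquidar. Primary screen used 72 h CellTiter-Glo viability in KB-3-1 and KB-8-5-11.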
structure (smiles),measurement,setting,value
C[C@]12CCC(=O)C=C1CC[C@@H]1[C@@H]2[C@@H](O)C[C@@]2(C)[C@H]1CC[C@]2(O)C(=O)COP(=O)(O)O,max response,[1],-12.2% (inactive)
same,Potency,[2],inactive
CO[C@H]1C=CO[C@@]2(C)Oc3c(C)c(O)c4c(O)c(c5c(nc6cc(C)ccn65)c4c3C2=O)NC(=O)/C(C)=C\C=C[C@H](C)[C@H](O)[C@@H](C)[C@@H](O)[C@@H](C)[C@H](OC(C)=O)[C@@H]1C,Potency,[1],12.6 µM (active)
same,Potency,[2],inactive
O=C1CSC2(CCN(CCCN3c4ccccc4Sc4ccc(Cl)cc43)CC2)N1,max response,[1],-3.9% (inactive)
same,Potency,[2],inactive
O=C(O)C1CCCN1 (stereo unspecified),max response,[1],5.42% (inactive)
same,Potency,[2],inactive
O=C(O)c1cc(=O)c2c3nc4ccccc4oc-3cc(=O)c2[nH]1,max response,[1],-14.4% (inactive)
same,Potency,[2],inactive
O=C(O)c1cc(O)c2c(c1)[O][Bi][O]2,max response,[1],17.6% (inactive)
same,Potency,[2],inactive
CC(=O)OCC(=O)[C@@]1(O)CC[C@H]2[C@@H]3C[C@H](C)C4=CC(=O)C=C[C@]4(C)[C@H]3[C@@H](O)C[C@@]21C,max response,[1],-1.15% (inactive)
same,Potency,[2],inactive
Nc1nc(N)c2nc(CNc3ccc(C(=O)N[C@@H](CCC(=O)O)C(=O)O)cc3)cnc2n1,max response,[1],13.9% (inactive)
same,Potency,[2],inactive
O=S(=O)(O)c1ccc2c(N=Nc3ccc(S(=O)(=O)O)c4ccccc34)c(O)c(S(=O)(=O)O)cc2c1,max response,[1],11.5% (inactive)
same,Potency,[2],inactive
C[C@H](CCC(=O)O)[C@H]1CC[C@H]2[C@@H]3[C@H](O)C[C@@H]4C[C@H](O)CC[C@]4(C)[C@H]3CC[C@]12C,max response,[1],11% (inactive)
same,Potency,[2],inactive
CC[C@@H](C(=O)[C@@H](C)[C@@H](O)[C@H](C)CCc1ccc(C)c(O)c1C(=O)O)[C@H]1O[C@](CC)([C@H]2CC[C@](O)(CC)[C@H](C)O2)C[C@@H]1C,Potency,[1],7.08 µM (active)
same,Potency,[2],inactive
CC(=O)N(CC(C)C(=O)O)c1c(I)cc(I)c(N)c1I (stereo unspecified),max response,[1],4.12% (inactive)
same,Potency,[2],inactive
OCCO[C@@H]1[C@@H](O)[C@H](O)[C@@H](CO)O[C@@H]1O,max response,[1],18.7% (inactive)
same,Potency,[2],inactive
CC1(C)O[C@@H]2C[C@H]3[C@@H]4CCC5=CC(=O)C=C[C@]5(C)[C@H]4[C@@H](O)C[C@]3(C)[C@]2(C(=O)CO)O1,max response,[1],-15.3% (inactive)
same,Potency,[2],inactive
CC[C@@H](C)CCCCC(=O)N[C@@H](CCNCS(=O)(=O)O)C(=O)N[C@H](C(=O)N[C@@H](CCNCS(=O)(=O)O)C(=O)N[C@H]1CCNC(=O)[C@H]([C@@H](C)O)NC(=O)[C@H](CCNCS(=O)(=O)O)NC(=O)[C@H](CCNCS(=O)(=O)O)NC(=O)[C@H](CC(C)C)NC(=O)[C@@H](CC(C)C)NC(=O)[C@H](CCNCS(=O)(=O)O)NC1=O)[C@@H](C)O (X3-[Dab(CH2SO3H)]T[Dab(CH2SO3H)][Dab][Dab(CH2SO3H)][dL]L[Dab(CH2SO3H)][Dab(CH2SO3H)]T; lactam 4-C),max response,[1],5.78% (inactive)
same,Potency,[2],inactive
CC(=O)N[C@@H](CC(=O)N[C@@H](CCC(=O)O)C(=O)O)C(=O)O,max response,[1],-4.86% (inactive)
same,Potency,[2],inactive
C=CC1=C(C)C2=CC3=NC(=C(CC(=O)[O-])C4=NC(=C(C)C4=C([O-])[O-])C=c4[n-]c(c(C)c4CC)=CC1=N2)C(CCC(=O)[O-])C3C.[Cu+2].[Na+].[Na+].[Na+] (stereo unspecified),max response,[1],14.4% (inactive)
same,Potency,[2],inactive
C[C@@H]1CCN(C(=O)CC#N)C[C@@H]1N(C)c1ncnc2[nH]ccc12,max response,[1],9.63% (inactive)
same,"parasite growth, % of DMSO control",[3],84%
same,"parasite growth remaining, % of DMSO control (lower = more inhibition)",[4],103%
same,"parasite growth, % of control (lower = inhibition)",[5],78.4%
same,"growth, % of control",[6],96.8%
same,Potency,[7],inactive
same,Potency,[8],inactive
same,IC50 (viability decrease),[9],inactive
Cc1nnc(C(C)C)n1C1CC2CCC(C1)N2CC[C@H](NC(=O)C1CCC(F)(F)CC1)c1ccccc1 (stereo partly specified),max response,[1],3.23% (inactive)
same,"remaining proliferation (% of control), lower = more inhibition",[10],96.7%
same,Potency,[8],inactive
O=c1cc(C2=CC=CC3Sc4ccccc4SC23)oc(N2CCOCC2)c1 (stereo unspecified),max response,[1],-19.3% (inactive)
same,"remaining proliferation (% of control), lower = more inhibition",[10],76.5%
same,Potency,[8],inactive
same,Potency,[11],inactive
CCC(=O)N[C@@H]1Cc2ccccc2[C@H](c2ccccc2)C1,Potency,[12],inactive
CCC1(O)CC2CN(CCc3c([nH]c4ccccc34)[C@@](C(=O)OC)(c3cc4c(cc3OC)N(C=O)[C@H]3[C@](O)(C(=O)OC)[C@H](OC(C)=O)[C@]5(CC)C=CCN6CC[C@]43[C@@H]65)C2)C1 (stereo partly specified),max response,[1],-18.4% (inactive)
same,"remaining proliferation (% of control), lower = more inhibition",[10],8.78%
same,Potency,[8],3.32 µM (active)
same,IC50 (viability decrease),[9],0.418 µM (active)
same,Potency,[11],0.0026 µM (active)
CCn1cc(C2=NOC(C(=O)Nc3c(C)n(C)n(-c4ccccc4)c3=O)C2)c(C)n1 (stereo unspecified),Potency,[12],inactive
